PubChem BioAssay (NCI)
About 83,000 compounds went through this panel and 20% of them were active in at least one assay; those are over-represented in the sample as a whole.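 Method: cells in 96-well plates; compound added at one concentration; 48 h incubation; percent growth measured; values under 10 scored active.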 Values without a mark were called inactive. The source made the active and inactive calls.

tested on: SF-295 CNS; assay: NCI-60 one-dose screen, 48 h (100 = growth as untreated, 0 = no growth, -100 = all killed); details: 10 µM unless noted

Q: `CC(C)SC1=NC(=C(C(=N1)NC2=ClC=CC=C2)C#N)C3=CC=CC=C3` was tested. Which growth did it give?
A: 52.8%

Q: Which growth does the source give for `NS(=O)(=O)c1ccc(Nc2nc(N/N=C/c3ccc(F)cc3)nc(Nc3ccccc3)n2)cc1` here?
A: 70.1%

Q: How did the growth turn out when `C#C[C@]1(O)CC[C@H]2[C@@H]3CC=C4c5sc(Nc6cccc(C)n6)nc5CC[C@]4(C)[C@H]3CC[C@@]21C` was run?
A: -70.4% (active)

Q: Which growth does the source give for `CNC(=O)c1cc(Oc2ccc3nc(NC(=O)c4cc(C)cc(C)c4)sc3c2)ccn1` here?
A: 65%

Q: `C=C(C)[C@@H]1CC[C@]2(COS(C)(=O)=O)CC[C@]3(C)[C@H](CC[C@@H]4[C@@]5(C)CCCNC(C)(C)[C@@H]5CC[C@]43C)[C@@H]12` was tested. Which growth did it give?
A: -40.1% (active)

Q: How did the growth turn out when `CC(C)=CCc1c2c(c(O)c3c1O[C@]14C(=C[C@@H]5C[C@H]1C(C)(C)O[C@@]4(C/C=C(/C)C(=O)O)C5=O)C3=O)CC(O)C(C)(C)O2` (some centres not stated) was run?
A: -48.5% (active)

Q: How did the growth turn out when `O=C(Cn1cc(CN2C(=O)c3ccc([N+](=O)[O-])cc3C2=O)nn1)Nc1ccccc1Br` was run?
A: 108%

Q: Which growth does the source give for `COc1cc(-c2nc(SCc3ccc(C)cc3)[nH]c(=O)c2C#N)ccc1OCc1ccccc1` here?
A: 106%

Q: `CC(C)N=C(N/C(N)=N/c1nc2ccccc2s1)NC(C)C` was tested. Which growth did it give?
A: 43.8%

Q: With `O=C(Nc1cc(Cl)cc(Cl)c1)Nc1ccc2oc(=O)ccc2c1` as the compound, how does the growth read?
A: 3.51% (active)

Q: With `CS(=O)(=O)c1nccc(-c2c(-c3ccc(F)c(OCc4ccccc4)c3)nc3sccn23)n1` as the compound, how does the growth read?
A: 98.5%

Q: `COc1ccc(C2C(C#N)=C(N)Oc3c2sc2ccc(C)cc32)cc1` (configuration not stated) was tested. Which growth did it give?
A: 9.1% (active)

Q: With `C#C[C@]1(O)CC[C@H]2[C@@H]3CC=C4c5sc(-c6ccccn6)nc5CC[C@]4(C)[C@H]3CC[C@@]21C` as the compound, how does the growth read?
A: -37.3% (active)

Q: With `COc1ccc(OC)c([C@H]2c3[nH]c4ccccc4c3C[C@H]3C(=O)N(CCCCCCC(=O)NO)CC(=O)N23)c1` as the compound, how does the growth read?
A: 94.7%

Q: `Cc1cnc2nc(NN)[nH]n12` was tested. Which growth did it give?
A: 95.2%

Q: For `COc1ccc(-c2nc3cc(Cl)c(Cl)cc3n2CC(=O)N=Nc2c(O)[nH]c3ccc(Br)cc23)cc1`, which growth is on record?
A: -50% (active)

Q: With `O=C(NCCCCCCNC(=O)c1c2c(nc3ccccc13)-c1cccnc1SC2)c1c2c(nc3ccccc13)-c1cccnc1SC2` as the compound, how does the growth read?
A: 94.7%

Q: With `COc1ccc(-c2ccc3c4c(cccc24)C(=O)N(N2C(=O)c4cccc5cccc(c45)C2=O)C3=O)cc1` as the compound, how does the growth read?
A: 105%

Q: `COc1ccc(-c2nc3cc(Cl)c(Cl)cc3n2CC(=O)N=Nc2c(O)[nH]c3ccc(Cl)cc23)cc1` was tested. Which growth did it give?
A: 4.56% (active)

Q: For `CCOC(=O)c1c(NCC(=O)Nc2ccc(Br)cc2)sc2c1CCCC2`, which growth is on record?
A: 39.1%

Q: Which growth does the source give for `CN1C(=O)/C(=C/C=C/c2ccco2)SC1=S` here?
A: 101%

Q: Which growth does the source give for `COc1ccc(-c2nnc(SCc3ccc(O)c4ncccc34)o2)cc1` here?
A: 15.6%

Q: For `C#CCOc1ccc(/C=N/Nc2nc(-c3cc4cc(Br)cc(Br)c4oc3=O)cs2)cc1`, which growth is on record?
A: 91.4%

Q: How did the growth turn out when `CS(=O)c1nccc(-c2c(-c3ccc(F)c(OCCc4ccc(F)cc4)c3)nc3sccn23)n1` (configuration not stated) was run?
A: 98.3%

Q: For `O=C1[C@@H]2Cc3c([nH]c4ccccc34)[C@H](c3c(Cl)cccc3Cl)N2C(=O)CN1C1CCN(Cc2c(F)cccc2F)CC1`, which growth is on record?
A: 101%

Q: `NNC(=O)c1sc2nc(-c3cnccn3)cc(-c3cccs3)c2c1N` was tested. Which growth did it give?
A: 104%

Q: How did the growth turn out when `Cn1cc(-c2nnc(N)nc2-c2cn(C)c3ccc(F)cc23)c2cc(F)ccc21` was run?
A: 113%

Q: For `COc1ccccc1/C=C/C=N/NC1=NC2C(S1)N(C)C(=O)N2c1ccccc1` (configuration not stated), which growth is on record?
A: 9.01% (active)

Q: For `C[C@H]1[C@H](C)CC[C@]2(COC(=O)c3cccnc3)CC[C@]3(C)C(=CC[C@@H]4[C@@]5(C)CCCNC(C)(C)[C@@H]5CC[C@]43C)[C@H]12`, which growth is on record?
A: 73.3%

tested on: SF-539 CNS; assay: as above; details: 10 µM unless noted

Q: With `CC1(C)CC[C@]2(C(=O)O)CC[C@]3(C)C(=CCC4[C@@]5(C)C[C@@H](O)[C@@H]6OC(c7ccccc7O)OC[C@@]6(C)C5CC[C@]43C)C2C1` (some centres not stated) as the compound, how does the growth read?
A: 63.7%

Q: `CN(c1ccc(Br)cc1)S(=O)(=O)c1ccc(-c2cnc(C3CC3)o2)cc1` was tested. Which growth did it give?
A: 1.56% (active)

Q: For `CN1CCN(c2nc(-c3csc(-c4ccncc4)n3)cc3ccccc23)CC1`, which growth is on record?
A: 52.6%

Q: `O=C(O)c1ccc(-n2cc(CNc3ccc(F)cc3)c(-c3ccc(C(F)(F)F)cc3)n2)cc1` was tested. Which growth did it give?
A: 88.8%

Q: How did the growth turn out when `CSc1nccc(-c2c(-c3ccc(F)c(OCc4ccc(F)cc4)c3)nc3sccn23)n1` was run?
A: 73.3%

Q: For `O=C(COc1ccc(C2SCC(=O)N2c2ccccc2)cc1)c1ccccc1` (configuration not stated), which growth is on record?
A: 101%

Q: For `O=C(O)CNS(=O)(=O)c1ccc(Oc2ccc(S(=O)(=O)NCC(=O)O)cc2)cc1`, which growth is on record?
A: 92.7%

Q: How did the growth turn out when `Cn1nc(Nc2ccccc2)c(C(=O)NN)c1N` was run?
A: 96%

Q: Which growth does the source give for `COc1cc(/C=N/n2cnc3oc(-c4ccccc4)cc3c2=N)cc(CN2CCN(C)CC2)c1O` here?
A: 94%

Q: `CC(C)SC1=NC(=C(C(=N1)NC2=ClC=CC=C2)C#N)C3=CC=CC=C3` was tested. Which growth did it give?
A: 44.9%

Q: `NS(=O)(=O)c1ccc(Nc2nc(N/N=C/c3ccc(F)cc3)nc(Nc3ccccc3)n2)cc1` was tested. Which growth did it give?
A: 62.2%

Q: Which growth does the source give for `C#C[C@]1(O)CC[C@H]2[C@@H]3CC=C4c5sc(Nc6cccc(C)n6)nc5CC[C@]4(C)[C@H]3CC[C@@]21C` here?
A: -48.8% (active)

Q: With `CNC(=O)c1cc(Oc2ccc3nc(NC(=O)c4cc(C)cc(C)c4)sc3c2)ccn1` as the compound, how does the growth read?
A: 85.6%

Q: `C=C(C)[C@@H]1CC[C@]2(COS(C)(=O)=O)CC[C@]3(C)[C@H](CC[C@@H]4[C@@]5(C)CCCNC(C)(C)[C@@H]5CC[C@]43C)[C@@H]12` was tested. Which growth did it give?
A: 84.9%

Q: `CC(C)=CCc1c2c(c(O)c3c1O[C@]14C(=C[C@@H]5C[C@H]1C(C)(C)O[C@@]4(C/C=C(/C)C(=O)O)C5=O)C3=O)CC(O)C(C)(C)O2` (some centres not stated) was tested. Which growth did it give?
A: -37.2% (active)

Q: With `O=C(Cn1cc(CN2C(=O)c3ccc([N+](=O)[O-])cc3C2=O)nn1)Nc1ccccc1Br` as the compound, how does the growth read?
A: 107%

Q: How did the growth turn out when `COc1cc(-c2nc(SCc3ccc(C)cc3)[nH]c(=O)c2C#N)ccc1OCc1ccccc1` was run?
A: 101%

Q: How did the growth turn out when `CC(C)N=C(N/C(N)=N/c1nc2ccccc2s1)NC(C)C` was run?
A: 52.3%

Q: How did the growth turn out when `O=C(Nc1cc(Cl)cc(Cl)c1)Nc1ccc2oc(=O)ccc2c1` was run?
A: 22.5%

Q: `CS(=O)(=O)c1nccc(-c2c(-c3ccc(F)c(OCc4ccccc4)c3)nc3sccn23)n1` was tested. Which growth did it give?
A: 95.1%

Q: Which growth does the source give for `COc1ccc(C2C(C#N)=C(N)Oc3c2sc2ccc(C)cc32)cc1` (configuration not stated) here?
A: 21%

Q: How did the growth turn out when `C#C[C@]1(O)CC[C@H]2[C@@H]3CC=C4c5sc(-c6ccccn6)nc5CC[C@]4(C)[C@H]3CC[C@@]21C` was run?
A: 30.9%

Q: `COc1ccc(OC)c([C@H]2c3[nH]c4ccccc4c3C[C@H]3C(=O)N(CCCCCCC(=O)NO)CC(=O)N23)c1` was tested. Which growth did it give?
A: 78.5%

Q: With `Cc1cnc2nc(NN)[nH]n12` as the compound, how does the growth read?
A: 100%

Q: Which growth does the source give for `COc1ccc(-c2nc3cc(Cl)c(Cl)cc3n2CC(=O)N=Nc2c(O)[nH]c3ccc(Br)cc23)cc1` here?
A: 14.9%

Q: With `O=C(NCCCCCCNC(=O)c1c2c(nc3ccccc13)-c1cccnc1SC2)c1c2c(nc3ccccc13)-c1cccnc1SC2` as the compound, how does the growth read?
A: 86.8%

Q: `COc1ccc(-c2ccc3c4c(cccc24)C(=O)N(N2C(=O)c4cccc5cccc(c45)C2=O)C3=O)cc1` was tested. Which growth did it give?
A: 95.7%

Q: Which growth does the source give for `COc1ccc(-c2nc3cc(Cl)c(Cl)cc3n2CC(=O)N=Nc2c(O)[nH]c3ccc(Cl)cc23)cc1` here?
A: 36%

Q: With `CCOC(=O)c1c(NCC(=O)Nc2ccc(Br)cc2)sc2c1CCCC2` as the compound, how does the growth read?
A: 12%

Q: With `CN1C(=O)/C(=C/C=C/c2ccco2)SC1=S` as the compound, how does the growth read?
A: 84.7%

Q: How did the growth turn out when `COc1ccc(-c2nnc(SCc3ccc(O)c4ncccc34)o2)cc1` was run?
A: 27.2%

Q: Which growth does the source give for `C#CCOc1ccc(/C=N/Nc2nc(-c3cc4cc(Br)cc(Br)c4oc3=O)cs2)cc1` here?
A: 84.4%

Q: For `CS(=O)c1nccc(-c2c(-c3ccc(F)c(OCCc4ccc(F)cc4)c3)nc3sccn23)n1` (configuration not stated), which growth is on record?
A: 91.2%

Q: How did the growth turn out when `O=C1[C@@H]2Cc3c([nH]c4ccccc34)[C@H](c3c(Cl)cccc3Cl)N2C(=O)CN1C1CCN(Cc2c(F)cccc2F)CC1` was run?
A: 52.2%

Q: For `NNC(=O)c1sc2nc(-c3cnccn3)cc(-c3cccs3)c2c1N`, which growth is on record?
A: 94.9%

Q: With `Cn1cc(-c2nnc(N)nc2-c2cn(C)c3ccc(F)cc23)c2cc(F)ccc21` as the compound, how does the growth read?
A: 96.4%

Q: How did the growth turn out when `COc1ccccc1/C=C/C=N/NC1=NC2C(S1)N(C)C(=O)N2c1ccccc1` (configuration not stated) was run?
A: -15.5% (active)

Q: Which growth does the source give for `C[C@H]1[C@H](C)CC[C@]2(COC(=O)c3cccnc3)CC[C@]3(C)C(=CC[C@@H]4[C@@]5(C)CCCNC(C)(C)[C@@H]5CC[C@]43C)[C@H]12` here?
A: 78.8%
